According to PubChem BioAssay (Tox21):
Inconclusive results are not listed. Calls of active or inactive are those of the source. Unless noted, calls follow the shape of the dose curve; as a rule, active = well fitted curve in the direction sought with a large enough effect in the repeat runs; inconclusive = weak or mixed curves; inactive = no such curve, though single readings can be large; an effect the other way counts as inactive or inconclusive.

Tests used:
[1] = qHTS assay to identify small molecule agonists of the peroxisome proliferator-activated receptor delta (PPARd) signaling pathway - cell viability counter screen (AID 743211); also: nearly all actives have a fitted effect of over 55% in size
In short: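 Tox21 library compounds, delivered in DMSO, were incubated 17 h with PPARd-bla HEK293H cells; cytotoxicity was taken from CellTiter-Glo luminescence read 30 min after reagent addition.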

[2] = biological target: Peroxisome proliferator-activated receptor delta (Homo sapiens) (UniProt Q03181); assay: qHTS assay to identify small molecule agonists of the peroxisome proliferator-activated receptor delta (PPARd) signaling pathway (AID 743212; calls by dose curve)
In short: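 HEK293H UAS-bla reporter cells, human PPARd system; compounds delivered in DMSO after 5 h plating, then at 37 C. Beta-lactamase FRET read, 2 h RT substrate step.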

[3] = biological target: Peroxisome proliferator-activated receptor delta (Homo sapiens) (UniProt Q03181); assay: qHTS assay to identify small molecule antagonists of the peroxisome proliferator-activated receptor delta (PPARd) signaling pathway (AID 743215; active = well fitted inhibition curve with a large enough effect in the signal ratio in the repeat runs, not every such curve was filed as active; the % refers to the signal ratio;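 also: cells stimulated with agonist L165041 at 300 nM final during compound exposure; series mostly up to about 62 µM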)
In short: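 Inhibition of L165041-driven (300 nM final) PPARd signaling is scored in HEK293H UAS-bla cells. Exposure lasts 17 h at 37 C; beta-lactamase activity is then read by FRET substrate fluorescence after 2 h at room temperature.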

[4] = qHTS assay to identify small molecule agonists of the farnesoid-X-receptor (FXR) signaling pathway - cell viability counter screen (AID 743218); also: nearly all actives have a fitted effect of over 45% in size
In short: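 Cytotoxicity counter-screen run in parallel, same wells: FXR-UAS-bla HEK 293T cells dosed 16 h at 37 C, viability read by CellTiter-Glo luminescence after 30 min at room temperature.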

[5] = qHTS assay to identify small molecule antagonists of the farnesoid-X-receptor (FXR) signaling pathway - cell viability counter screen (AID 743221; active = well fitted cell-killing curve with a large enough effect in the repeat runs, not every such curve was filed as active; also: nearly all actives have a fitted effect of over 50% in size)
In short: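 Cytotoxicity is taken from ATP luminescence (CellTiter-Glo, 30 min, room temperature) in FXR-bla HEK 293T cells previously incubated 16 h at 37 C with compound and chenodeoxycholic acid at 50 uM final.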

[6] = biological target: Vitamin D3 receptor (Homo sapiens) (UniProt P11473); assay: qHTS assay to identify small molecule agonists of the vitamin D receptor (VDR) signaling pathway (AID 743222; calls by dose curve)
In short: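 Quantitative HTS agonist-mode screen: compounds in DMSO were pin-transferred onto VDR-bla cells and incubated 16 h at 37C, 5% CO2. Reporter activity was detected with LiveBLAzer B/G FRET substrate after 2 h at room temperature.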

[7] = qHTS assay to identify small molecule agonists of the NFkB signaling pathway (AID 1159509; active = well fitted curve in the direction sought with a large enough effect in the signal ratio in the repeat runs, not every such curve was filed as active; the % refers to the signal ratio; also: series mostly up to about 61 µM)
In short: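 NFkB-bla ME-180 cells with a beta-lactamase reporter under an NF-kB response element were plated overnight, treated with compounds in DMSO for 5 hr at 37 C, then loaded with FRET substrate for 1.5 hr at room temperature.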

[8] = qHTS assay to identify small molecule agonists of the NFkB signaling pathway - cell viability counter screen (AID 1159515; calls by dose curve; also: series mostly up to about 61 µM; nearly all actives have a fitted effect of over 55% in size)
In short: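 Multiplexed viability readout: after the 5 hr compound exposure and 1.5 hr FRET substrate step, CellTiter-Glo reagent went into the same NFkB-bla ME-180 wells; ATP luminescence was measured after 30 min at room temperature.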

[9] = qHTS assay to identify small molecule agonists of the endoplasmic reticulum stress response signaling pathway (AID 1159516; active = well fitted activation curve with a large enough effect in the signal ratio in the repeat runs, not every such curve was filed as active; the % refers to the signal ratio)
In short: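 Tox21 10K library screened in quantitative HTS format on ESRE-bla HeLa cells, a beta-lactamase reporter under ER stress response element control; 5 hr treatment, FRET read.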

[10] = qHTS assay to identify small molecule agonists of the endoplasmic reticulum stress response signaling pathway - cell viability counter screen (AID 1159517; calls by dose curve; also: series mostly up to about 61 µM; nearly all actives have a fitted effect of over 50% in size)
In short: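 Cells, HeLa ESRE-bla; density, 1,500/well; dosing, 5 hr at 37 C, 5% CO2; readout, CellTiter-Glo luminescence after 30 min RT.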

[11] = qHTS assay to identify small molecule antagonists of the retinoid-related orphan receptor gamma (ROR-gamma) signaling pathway - cell viability counter screen (AID 1159520); also: nearly all actives have a fitted effect of over 50% in size
In short: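 Cytotoxicity was read from cellular ATP (CellTiter-Glo luminescence) after 16 hr at 37 C with 1 uM doxycycline induction. The inducer was added 2 hr after compound transfer to Tet-on ROR gamma CHO cells.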

[12] = biological target: Nuclear receptor ROR-gamma (Homo sapiens) (UniProt P51449); assay: qHTS assay to identify small molecule antagonists of the retinoid-related orphan receptor gamma (ROR-gamma) signaling pathway (AID 1159521;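 also: CHO cells with doxycycline inducible ROR-gamma driving an RORE luciferase reporter; top concentration of the series differs between compounds; nearly all actives have a fitted effect of over 50% in size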)
In short: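 Inducible-expression reporter assay: doxycycline (1 uM final) switched on RORγ in CHO cells bearing a ROR response element-luciferase construct, with test compounds present from 2 h beforehand. Decreased luminescence after 16 h defined antagonist activity.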

[13] = qHTS assay to identify small molecule agonists of the AP-1 signaling pathway - cell viability counter screen (AID 1159525; calls by dose curve; also: nearly all actives have a fitted effect of over 55% in size)
In short: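 Luminescent ATP readout (Cell Titer Glo, 30 min RT), normalised to DMSO and tetra n-octyl ammonium bromide controls. Cells were ME-180 AP-1-bla in 0.5% dialyzed FBS Opti-MEM, with a 5 h, 37 °C compound exposure.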

[14] = qHTS assay to identify small molecule agonists of the AP-1 signaling pathway (AID 1159526; calls by dose curve)
[15] = qHTS assay to identify small molecule antagonists of the peroxisome proliferator-activated receptor delta (PPARd) signaling pathway - cell viability counter screen (AID 743213); also: nearly all actives have a fitted effect of over 50% in size
In short: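 PPARd-bla HEK293H cells were treated with compounds plus agonist L165041 (300 nM final) for 17 h at 37 C. Viability was then read in the same wells by CellTiter-Glo luminescence after 30 min at room temperature.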

[16] = qHTS assay to identify small molecule agonists of the vitamin D receptor (VDR) signaling pathway - cell viability counter screen (AID 743224)
In short: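 Viability is measured in the same wells as the VDR-bla reporter assay: after 16 h compound treatment and 2 h substrate loading, CellTiter-Glo is added and luminescence read 30 min later.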

[17] = qHTS assay to identify small molecule antagonists of the vitamin D receptor (VDR) signaling pathway - cell viability counter screen (AID 743225); also: nearly all actives have a fitted effect of over 50% in size
In short: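 Same-well multiplex: following 16 h treatment of HEK 293T cells carrying a UAS-driven beta-lactamase reporter with compound and agonist (3 nM final), and a 2 h FRET substrate step, CellTiter-Glo was added and luminescence read after 30 min.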

[18] = biological target: Bile acid receptor (Homo sapiens) (UniProt Q96RI1); assay: qHTS assay to identify small molecule antagonists of the farnesoid-X-receptor (FXR) signaling pathway (AID 743217; active = well fitted inhibition curve with a large enough effect in the signal ratio in the repeat runs, not every such curve was filed as active; the % refers to the signal ratio)
In short: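 Antagonist mode against 50 uM (final) chenodeoxycholic acid stimulation in FXR-bla HEK 293T cells, 16 h at 37 °C. Inhibition detected as reduced beta-lactamase activity via LiveBLAzer B/G FRET fluorescence after 2 h at room temperature.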

[19] = biological target: Bile acid receptor (Homo sapiens) (UniProt Q96RI1); assay: qHTS assay to identify small molecule agonists of the farnesoid-X-receptor (FXR) signaling pathway (AID 743220; active = well fitted activation curve with a large enough effect in the signal ratio in the repeat runs, not every such curve was filed as active; the % refers to the signal ratio)
In short: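 Beta-lactamase reporter under UAS control in GeneBLAzer FXR HEK 293T cells (5000/well) measured with LiveBLAzer FRET substrate after 2 h at room temperature. Compound exposure lasted 16 h at 37C.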

[20] = biological target: Vitamin D3 receptor (Homo sapiens) (UniProt P11473); assay: qHTS assay to identify small molecule antagonists of the vitamin D receptor (VDR) signaling pathway (AID 743223; active = well fitted inhibition curve with a large enough effect in the signal ratio in the repeat runs, not every such curve was filed as active; the % refers to the signal ratio)
In short: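 Quantitative HTS in VDR-bla reporter cells stimulated with 1alpha,25-dihydroxyvitamin D3, 3 nM final. Compound exposure 16 h, 37C, 5% CO2. Read-out: beta-lactamase FRET substrate fluorescence, 2 h RT.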

Measured: Potency

Chain of Peroxisome proliferator-activated receptor delta (Homo sapiens) (Q03181 whole entry, looked up): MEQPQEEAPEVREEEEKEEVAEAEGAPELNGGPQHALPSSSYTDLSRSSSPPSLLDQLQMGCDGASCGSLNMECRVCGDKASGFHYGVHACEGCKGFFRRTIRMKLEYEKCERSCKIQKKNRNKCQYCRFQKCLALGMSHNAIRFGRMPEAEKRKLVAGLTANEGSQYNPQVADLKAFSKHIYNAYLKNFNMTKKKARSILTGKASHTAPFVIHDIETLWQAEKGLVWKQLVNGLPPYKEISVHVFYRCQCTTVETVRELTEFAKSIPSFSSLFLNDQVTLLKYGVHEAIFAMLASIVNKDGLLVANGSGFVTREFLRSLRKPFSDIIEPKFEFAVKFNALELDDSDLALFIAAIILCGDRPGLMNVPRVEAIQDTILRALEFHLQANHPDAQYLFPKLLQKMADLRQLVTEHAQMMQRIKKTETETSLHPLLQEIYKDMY
Chain of Bile acid receptor (Homo sapiens) (Q96RI1 whole entry, looked up): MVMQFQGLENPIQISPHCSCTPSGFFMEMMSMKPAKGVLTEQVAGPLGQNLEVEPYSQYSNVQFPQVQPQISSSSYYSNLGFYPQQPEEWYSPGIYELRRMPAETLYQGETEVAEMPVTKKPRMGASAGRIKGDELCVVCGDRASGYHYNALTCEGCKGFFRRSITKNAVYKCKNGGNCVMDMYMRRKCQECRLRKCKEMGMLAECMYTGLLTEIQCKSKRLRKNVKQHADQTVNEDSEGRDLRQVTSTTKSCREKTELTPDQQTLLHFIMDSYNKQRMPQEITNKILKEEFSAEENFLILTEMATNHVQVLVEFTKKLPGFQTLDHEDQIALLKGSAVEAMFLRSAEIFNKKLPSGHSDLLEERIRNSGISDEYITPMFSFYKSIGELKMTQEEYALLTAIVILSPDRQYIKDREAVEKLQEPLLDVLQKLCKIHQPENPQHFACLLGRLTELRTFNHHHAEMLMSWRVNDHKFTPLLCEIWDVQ
Chain of Vitamin D3 receptor (Homo sapiens) (P11473 whole entry, looked up): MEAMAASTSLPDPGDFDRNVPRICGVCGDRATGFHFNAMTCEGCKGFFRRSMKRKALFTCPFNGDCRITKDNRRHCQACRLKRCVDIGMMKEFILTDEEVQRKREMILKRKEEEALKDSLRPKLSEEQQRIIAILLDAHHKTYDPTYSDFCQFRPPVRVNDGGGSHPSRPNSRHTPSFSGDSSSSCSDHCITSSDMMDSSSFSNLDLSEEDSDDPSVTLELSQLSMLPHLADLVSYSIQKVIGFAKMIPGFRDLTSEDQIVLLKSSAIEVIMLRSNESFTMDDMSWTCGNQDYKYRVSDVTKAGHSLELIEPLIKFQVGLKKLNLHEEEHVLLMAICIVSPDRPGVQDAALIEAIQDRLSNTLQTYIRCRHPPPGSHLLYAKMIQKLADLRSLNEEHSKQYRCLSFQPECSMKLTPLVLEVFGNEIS

NC(CS)C(=O)O (stereo not given)
inactive: [1] | [2] | [3] | [4] | [5] | [6] | [7] | [8] | [9] | [10] | [11] | [12] | [13] | [14]

CC/C=C\C#N
inactive: [1] | [2] | [15] | [5] | [16] | [7] | [8] | [9] | [10] | [11] | [12] | [13] | [14]

CCCCCCCCCCCCCCC
inactive: [1] | [2] | [15] | [3] | [5] | [6] | [16] | [17] | [7] | [8] | [9] | [10] | [11] | [12] | [13] | [14]

O=C(O)c1cccc(C(=O)O)n1
inactive: [1] | [2] | [15] | [18] | [19] | [6] | [17] | [7] | [8] | [9] | [10] | [11] | [12] | [13] | [14]

COC(=O)CCCC(=O)O
inactive: [1] | [2] | [15] | [3] | [5] | [6] | [16] | [17] | [7] | [8] | [9] | [10] | [11] | [12] | [13] | [14]

Cc1ccccc1C(=O)O
inactive: [1] | [2] | [15] | [4] | [5] | [6] | [20] | [16] | [17] | [7] | [8] | [9] | [10] | [11] | [12] | [13] | [14]

CC(C)CCOC(=O)CC(C)C
inactive: [1] | [2] | [15] | [18] | [4] | [19] | [5] | [6] | [16] | [17] | [7] | [8] | [9] | [10] | [11] | [12] | [13] | [14]

CC1(C)OC(=O)Nc2ccc(Br)cc21
inactive: [1] | [2] | [15] | [19] | [5] | [6] | [20] | [16] | [17] | [7] | [8] | [9] | [10] | [11] | [12] | [13] | [14]

COC(=O)c1ccc(C(=O)OC)c(C(=O)OC)c1
inactive: [1] | [2] | [15] | [5] | [16] | [17] | [7] | [8] | [9] | [10] | [11] | [12] | [13] | [14]
